# Test results: PubChem BioAssay (NCI)
# Compounds without any hit were thinned out: in the full panel of roughly 83,000, 20% have a hit.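 In brief: 96-well plates, 48 h treatment, single concentration, percent growth endpoint.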 Values without a mark were called inactive. Activity calls are given as the source filed them. Rule for the calls: active = growth percent below 10; inactive = the rest.
# Columns and labels:
# Experiment in all cases: NCI-60 one-dose screen, 48 h (100 = growth as untreated, 0 = no growth, -100 = all killed)
# Details in all cases: 10 µM unless noted
# HCT-15 colon = tested on: HCT-15 colon
# HT29 colon = tested on: HT29 colon
# SNB-19 CNS = tested on: SNB-19 CNS
# U251 CNS = tested on: U251 CNS
# PC-3 prostate = tested on: PC-3 prostate
# SK-MEL-5 melanoma = tested on: SK-MEL-5 melanoma
# UACC-62 melanoma = tested on: UACC-62 melanoma
# LOX IMVI melanoma = tested on: LOX IMVI melanoma
# SK-MEL-28 melanoma = tested on: SK-MEL-28 melanoma
Compound,growth (HCT-15 colon),growth (HT29 colon),growth (SNB-19 CNS),growth (U251 CNS),growth (PC-3 prostate) [%],growth (SK-MEL-5 melanoma),growth (UACC-62 melanoma),growth (LOX IMVI melanoma),growth (SK-MEL-28 melanoma)
Fc1ccc(Cc2ccc(F)cc2)cc1,116%,111%,102%,98.5%,102,101%,101%,97.9%,105%
CC(C)(C)n1cc(-c2ccnc(NCCNS(=O)(=O)c3ccccc3)c2)c(-c2cccc(O)c2)n1,9.17% (active),15.6%,80.8%,52%,41.5,23.2%,70.1%,20.4%,60.4%
C=C1CCC2C3(C)COC(c4cccc(Cl)c4)OC3CCC2(C)C1/C=C/C1=CCOC1=O (configuration not stated),59.1%,56.9%,77.3%,69.4%,44.2,35%,62.6%,52.1%,78.8%
CCOC(=O)N1CCN(c2nc(Nc3cc(C)[nH]n3)c3ccccc3n2)CC1,40.4%,22.6%,89.2%,,57.2,57.9%,66.8%,24%,59.6%
CCCCCCCCCCCCCCCCCCNC(=O)[C@H]1CSC(c2ccc(OC)c(F)c2)N1 (some centres not stated),71%,8.84% (active),65.1%,-53.1% (active),54.2,23.8%,-86.5% (active),30.1%,-74.5% (active)
C=C1CC2(OC1=O)C(=O)N(CCCCCCCN1C(=O)C3(CC(=C)C(=O)O3)c3ccccc31)c1ccccc12 (configuration not stated),-19.6% (active),-17.4% (active),67.9%,36.5%,45.7,61.3%,34.9%,-82.5% (active),9.63% (active)
O=c1ccc2cc3ccccc3cc2[nH]1,109%,101%,104%,95.5%,105,80.8%,66.4%,102%,124%
CCCN(CCC)CN(CCC)CCC,102%,96.5%,,98.1%,97.5,107%,,104%,106%
COc1cccc(/C=C2/C(=O)N(Cc3ccco3)SC2=S)c1OC,97.2%,90.1%,107%,,103,97.5%,93.8%,33.8%,101%
COc1ccc(C/C(C)=C(\c2ccc(Cl)cc2)c2ccc(OCCN3CCCCCC3)cc2)cc1,43.1%,15.7%,84.6%,64.5%,69.2,80%,93.2%,90%,91%
Cc1ccc2c(c1)C(=O)/C(=C/c1ccc(OCC(=O)c3ccccc3)cc1)O2,75.3%,101%,,99.1%,,86.9%,63.8%,102%,112%
CCCCCC(=O)Oc1ccc(/C(=C(\C)c2ccccc2)c2ccc(OCCN(CC)CC)cc2)cc1,38.6%,4.26% (active),85.3%,52.1%,55.7,54.4%,57.4%,68.8%,53%
COc1ccc(S(=O)(=O)NCCNc2nccc(-c3c(-c4cccc([N+](=O)[O-])c4)nc4sccn34)n2)cc1,77.5%,74.8%,91.6%,91.1%,64.6,63.6%,84%,88.6%,107%
O=C(CN1CCN(c2cc3c(cc2F)c(=O)c(C(=O)O)cn3C2CC2)CC1)Nc1cc(=O)[nH]c(=O)[nH]1,96.1%,102%,97.4%,106%,99,98.9%,96%,101%,101%
CC(C)C1=C[C@@]23CC[C@@H]4[C@](C)(CCC[C@@]4(C)C(=O)OCC#CCN4CCCC4)[C@H]2C[C@@H]1[C@H]1C(=O)OC(=O)[C@H]13,90.6%,90.7%,97.4%,100%,77.8,91.3%,82.1%,89.1%,101%
Clc1cccc(Nc2nc(Nc3cnc4ccccc4c3)c3[nH]cnc3n2)c1,94.4%,79%,80.6%,76.4%,49.2,53%,47.9%,77.4%,86.4%
Clc1nc(Cl)c2c3c(sc2n1)CCCC3,26.7%,11.3%,,49.7%,63.8,50.8%,92.9%,13.4%,55.1%
O=C(Cc1ccccc1)c1ccc(Cl)cc1,97.1%,115%,,99.5%,116,103%,93.2%,102%,114%
c1ccc(CSc2ncnc3nc[nH]c23)nc1,103%,112%,,113%,112,100%,88.4%,106%,128%
O=C(/C=C/c1cccc(Br)c1)c1ccccc1,76.6%,67.9%,96%,,68.1,92.3%,92.6%,78.2%,100%
CCC(c1ccc(O)cc1)C(CC)c1ccc(O)c(F)c1 (configuration not stated),78.2%,102%,125%,89.8%,72.1,66.4%,59.4%,87.2%,78.9%
Cc1ccc(N)cc1F,91.7%,110%,,95.8%,108,104%,96%,87.8%,117%
COc1cccc(-c2cn3c(ccc4ccccc43)n2)c1,21.9%,20.1%,38.3%,38.4%,34.8,9.42% (active),34.4%,31.6%,60%
C=C(CN1CCN(c2cccc(C(F)(F)F)n2)CC1)c1ccc(C(=O)Nc2ccccc2N)cc1,12.9%,-23.3% (active),,23.1%,22.6,-62.2% (active),26.9%,8.1% (active),
COCCOc1ccc(-c2nc3ccc(-c4nc5ccc(N6CCN(C)CC6)cc5[nH]4)cc3[nH]2)cc1,85.9%,4.98% (active),7.61% (active),,22.5,11.2%,-39.9% (active),-72.5% (active),-39.2% (active)
COc1ccc(OCC(=O)Nc2ccc(-c3nc4ccccc4s3)cc2C)cc1,85.9%,91.7%,,96.2%,75.9,70.8%,83.2%,89%,107%
C=C1C(=O)O[C@H]2[C@H]1CC/C(Cn1cc(Cc3c[nH]c4ccccc34)nn1)=C\CC[C@@]1(C)O[C@@H]21,-25.9% (active),3.04% (active),65.4%,37.6%,38.7,24.9%,38%,-76.2% (active),20%
CC1CN(C(C)C)C(=S)N(c2ccccc2)C1=O (configuration not stated),104%,104%,,99.9%,105,98.1%,94.4%,93.4%,122%
O=C(O)c1cccnc1Br,97.6%,109%,,97.9%,108,109%,96%,96.6%,112%
COc1ccc(/C=N\NC(=O)c2ccncc2)cc1O,107%,112%,95.1%,,106,92.5%,99.8%,97.2%,104%
